Test [1] can be described thus: antimalarial activity against Dd2 strain (AID 2302;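 active = growth inhibition above 50% at the single 2 µM test dose, taken to imply half-maximal potency below 2 µM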;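 also: 0% = DMSO untreated growth and 100% = chloroquine plus artemisinin killed control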). As to conditions: P. falciparum Dd2 in RBCs, LDH growth readout, 72 h; at 2 µM; hits give high values.
A short description of test [2]: human hepatoma cell viability loss – ATP luminescence, cytotoxicity control for P. falciparum antimalarial project, primary screen (AID 2303;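 active = inhibition above 50%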;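 also: 0% = DMSO wells and 100% = digitonin-killed cells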). As to conditions: HepG2 viability, 24-48 h, at 10 µM, hits give high values.
Test [3] addresses L-lactate dehydrogenase (Plasmodium falciparum (isolate CDC / Honduras)) (UniProt Q27743). The experiment in a line: PfLDH activity inhibition – cell lysate, 3D7 strain, counter-screen for P. falciparum growth inhibition project (AID 2304).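 Also: 0% = vehicle and 100% = reference inhibitor.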 As to conditions: P. falciparum 3D7 crude extract, LDH APAD/NBT absorbance; at 2 µM; hits give high values. (A counterscreen serves to expose hits that act by an unwanted route or on another target.)

Test [4] in a line: inhibition of 3D7 malaria parasite growth – strain 3D7 (AID 2306).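 Also: 0% = DMSO wells and 100% = chloroquine plus artemisinin control wells.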 To be noted: P. falciparum 3D7 erythrocytic growth, LDH absorbance, 72 h; at 2 µM; hits give high values.
Test [5] addresses Calcium-dependent protein kinase 1 (Plasmodium falciparum (isolate 3D7)) (UniProt P62344). The experiment in a line: PfCDPK1 kinase inhibitors, biochemical, TCAMS library (AID 1159585; cut-off not given, nearly all actives have IC50 up to about 0.98 µM;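 also: inhibitors leave more ATP so luminescence rises with inhibition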). To be noted: recombinant PfCDPK1, Kinase-Glo ATP depletion luminescence.
For test [6], the target named is Plasmodium falciparum protein kinase 6 (PK6, PF3D7_1337100) (UniProt Q8IDW1). The experiment in a line: PfPK6 kinase inhibitors, biochemical, TCAMS library (AID 1159586). To be noted: recombinant PfPK6, Kinase-Glo ATP depletion luminescence. (In general: In Kinase-Glo more light means more ATP remaining.)
In test [7] the target is Protein kinase 7 (PK7), Plasmodium falciparum 3D7 (PF3D7_0213400) (UniProt Q7YTF7). The experiment in a line: inhibition of Plasmodium PK7 catalytic activity – biochemical, TCAMS antimalarial set, Kinase-Glo luminescence (AID 1159587). To be noted: recombinant PfPK7, Kinase-Glo ATP depletion luminescence.
The target in test [8] is Calcium-dependent protein kinase 4 (Plasmodium falciparum (isolate 3D7)) (UniProt Q8IBS5). The experiment in a line: PfCDPK4 kinase inhibitors, biochemical, TCAMS library (AID 1159588; cut-off not given, nearly all actives have IC50 up to about 0.91 µM). As to conditions: recombinant PfCDPK4, Kinase-Glo ATP depletion luminescence.

Unmarked numbers belong to inactive results. For some assays here: Measured potencies and affinities stand elsewhere. Activity calls are given as the source filed them. Unless noted, no rule for the calls is given here.

Chain of Calcium-dependent protein kinase 1 (Plasmodium falciparum (isolate 3D7)) (P62344 whole entry, looked up): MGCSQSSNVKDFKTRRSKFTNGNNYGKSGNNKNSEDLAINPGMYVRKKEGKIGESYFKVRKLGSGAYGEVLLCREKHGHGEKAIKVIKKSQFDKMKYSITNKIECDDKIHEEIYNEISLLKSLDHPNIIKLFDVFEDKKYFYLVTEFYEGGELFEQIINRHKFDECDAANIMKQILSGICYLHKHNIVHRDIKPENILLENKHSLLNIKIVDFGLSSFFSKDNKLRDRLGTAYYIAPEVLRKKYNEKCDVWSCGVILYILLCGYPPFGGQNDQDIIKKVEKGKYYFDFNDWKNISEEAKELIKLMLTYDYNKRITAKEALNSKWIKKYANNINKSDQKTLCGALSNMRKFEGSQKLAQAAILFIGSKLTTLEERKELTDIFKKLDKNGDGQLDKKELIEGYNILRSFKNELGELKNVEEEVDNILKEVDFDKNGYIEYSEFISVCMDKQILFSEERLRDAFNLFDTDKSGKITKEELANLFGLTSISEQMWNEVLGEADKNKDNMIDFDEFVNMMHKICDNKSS
Chain of Plasmodium falciparum protein kinase 6 (PK6, PF3D7_1337100) (Q8IDW1 1-305): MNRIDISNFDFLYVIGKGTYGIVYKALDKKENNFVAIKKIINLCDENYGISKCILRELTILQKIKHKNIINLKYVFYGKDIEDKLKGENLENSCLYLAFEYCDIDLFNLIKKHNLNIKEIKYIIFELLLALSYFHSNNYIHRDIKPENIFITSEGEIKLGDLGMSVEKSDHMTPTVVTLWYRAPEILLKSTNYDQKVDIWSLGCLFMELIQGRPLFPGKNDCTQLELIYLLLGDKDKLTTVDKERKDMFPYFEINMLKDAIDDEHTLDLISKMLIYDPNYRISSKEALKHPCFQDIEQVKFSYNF
Chain of Calcium-dependent protein kinase 4 (Plasmodium falciparum (isolate 3D7)) (Q8IBS5 whole entry, looked up): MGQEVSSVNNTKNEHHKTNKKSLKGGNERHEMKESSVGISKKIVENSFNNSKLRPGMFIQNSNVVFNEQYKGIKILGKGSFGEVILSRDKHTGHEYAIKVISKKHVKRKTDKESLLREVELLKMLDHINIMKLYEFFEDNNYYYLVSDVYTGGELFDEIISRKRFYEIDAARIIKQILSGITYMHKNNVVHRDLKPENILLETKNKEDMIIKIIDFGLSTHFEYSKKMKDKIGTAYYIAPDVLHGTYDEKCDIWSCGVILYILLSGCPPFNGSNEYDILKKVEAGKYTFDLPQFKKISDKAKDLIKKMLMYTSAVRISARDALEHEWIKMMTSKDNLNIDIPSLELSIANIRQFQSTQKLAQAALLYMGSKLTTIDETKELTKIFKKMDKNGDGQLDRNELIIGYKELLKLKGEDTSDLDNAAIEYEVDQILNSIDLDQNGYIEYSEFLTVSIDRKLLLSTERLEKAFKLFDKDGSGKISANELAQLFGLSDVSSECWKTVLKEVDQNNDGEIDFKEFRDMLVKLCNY
Chain of Protein kinase 7 (PK7), Plasmodium falciparum 3D7 (PF3D7_0213400) (Q7YTF7 1-343): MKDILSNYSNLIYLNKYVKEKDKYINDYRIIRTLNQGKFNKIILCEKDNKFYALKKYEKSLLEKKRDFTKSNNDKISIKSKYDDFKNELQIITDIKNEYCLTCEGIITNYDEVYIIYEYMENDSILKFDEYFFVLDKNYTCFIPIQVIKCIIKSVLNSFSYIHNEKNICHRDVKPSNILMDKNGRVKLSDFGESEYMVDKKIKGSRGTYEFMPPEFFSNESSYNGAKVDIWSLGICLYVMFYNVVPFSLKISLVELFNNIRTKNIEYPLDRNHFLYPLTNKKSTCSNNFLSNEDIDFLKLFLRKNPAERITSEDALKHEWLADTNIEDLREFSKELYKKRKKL
Chain of L-lactate dehydrogenase (Plasmodium falciparum (isolate CDC / Honduras)) (Q27743 whole entry, looked up): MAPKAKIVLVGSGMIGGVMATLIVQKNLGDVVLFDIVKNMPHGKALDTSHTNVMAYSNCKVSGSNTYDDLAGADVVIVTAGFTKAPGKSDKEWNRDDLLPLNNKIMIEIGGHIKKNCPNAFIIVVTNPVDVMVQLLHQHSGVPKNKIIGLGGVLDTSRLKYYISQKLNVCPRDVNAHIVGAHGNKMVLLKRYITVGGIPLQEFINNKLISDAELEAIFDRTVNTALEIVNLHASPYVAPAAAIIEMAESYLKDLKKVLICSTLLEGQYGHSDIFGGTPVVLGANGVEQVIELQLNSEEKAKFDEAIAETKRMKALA

As usually defined, the inhibition is the relative decrease from the control value, in per cent. As to `COc1ccc2nc(N(CCCn3ccnc3)C(=O)C=Cc3cccs3)sc2c1`, the growth inhibition was 26% in test [1] and 92% (active) in test [4]. Moreover, the inhibition was 8% in test [2] and -3% in test [3]. Also, the result in test [5], in test [6], in test [7] and in test [8] was inactive.

For the molecule `COc1ccc(C2(CNCC(O)c3cccc([N+](=O)[O-])c3)CCCCC2)cc1OC` (configuration not stated), the figures for the growth inhibition in test [1] and in test [4] were 85% (active) and 95% (active), respectively. The inhibition in test [2] was -2%; in test [3], 3%. The result in test [5], in test [6], in test [7] and in test [8] was inactive.

As for `COc1ccc2nccc([C@@H](O)CNCCCN(C)CCOc3cc(F)cc(F)c3)c2c1`, the growth inhibition in test [1] was 58% (active); in test [4] it was 99% (active). For the same molecule, the inhibition in test [2] was 11%; in test [3] it was -1%. Moreover, the outcome in test [5], in test [6], in test [7] and in test [8] was inactive.

With `O=S(=O)(c1cccc(Cl)c1F)N(CCC(O)(C(F)(F)F)C(F)(F)F)Cc1cccc(O)c1`, the growth inhibition in test [1] was 86% (active); in test [4] it was 100% (active). The inhibition in test [2] was -5%; in test [3], 0%. Moreover, the result in test [5], in test [6], in test [7] and in test [8] was inactive.

For the molecule `COc1ccc2ncc(F)c(CCN3C[C@H](CNCc4ccc5ccccc5c4)[C@H](O)C3)c2n1`, the growth inhibition in test [1] was 78% (active); in test [4], 100% (active). For the same molecule, the inhibition in test [2] was 57% (active); in test [3], -3%. In addition, the result in test [5], in test [6], in test [7] and in test [8] was inactive.

In the case of `COc1c(C)[nH]c(C)c(-c2ccc(Oc3cccc(C(F)(F)F)c3)cc2)c1=O`, the values for the growth inhibition in test [1] and in test [4] were 96% (active) and 98% (active), respectively. In addition, the inhibition is 40% in test [2] and 3% in test [3]. The result in test [5], in test [6], in test [7] and in test [8] was inactive.

With `COC(=O)c1cccc(NC(=O)NCCNc2ccnc(Nc3ccc(F)cc3)n2)c1`, the growth inhibition in test [1] is 5%; in test [4], 93% (active). Further, the values for the inhibition in test [2] and in test [3] were 10% and -6%, respectively. For the same molecule, the outcome in test [5], in test [6], in test [7] and in test [8] was inactive.

In the case of `Cc1cccc2[nH]c(-c3ccc(-c4ccc(CN5CCN(CCC#N)CC5)cc4)cc3)nc12`, the growth inhibition was 27% in test [1] and 91% (active) in test [4]. Further, the inhibition in test [2] is 48%; in test [3], 0%. Besides, the result in test [5], in test [6], in test [7] and in test [8] was inactive.

With `COc1ccc2c(NN=Cc3ccc(F)cc3)cc(C)nc2c1`, the results for the growth inhibition in test [1] and in test [4] were 99% (active) and 101% (active), respectively. Also, the values for the inhibition in test [2] and in test [3] were 4% and -3%, respectively. In addition, the outcome in test [5], in test [6], in test [7] and in test [8] was inactive.

As for `CCN(CC)CCN(Cc1ccc(-c2ccc(C(F)(F)F)cc2)cc1)C(=O)Cn1c(CCC2CCCCC2)nc(=O)c2ccccc21`, the growth inhibition in test [1] was 25%; in test [4], 87% (active). Also, the inhibition in test [2] is 32%; in test [3], 3%. For the same molecule, the outcome in test [5], in test [6], in test [7] and in test [8] was inactive.

Take `CCOc1ccc2c(NN=Cc3cccc(Cl)c3)cc(C)nc2c1`: the growth inhibition in test [1] is 34%; in test [4], 93% (active). The inhibition in test [2] is -5%; in test [3], -2%. Further, the result in test [5], in test [6], in test [7] and in test [8] was inactive.

For `Cc1cc(C(=O)CN2C(=O)NC(C)(c3cccc4ccccc34)C2=O)c(C)n1Cc1ccco1` (configuration not stated), the growth inhibition in test [1] is 23%; in test [4], 90% (active). The inhibition in test [2] was -2%; in test [3], 0%. Also, the result in test [5], in test [6], in test [7] and in test [8] was inactive.

For the molecule `CN1CCCN(Cc2cccc(-c3ccc(NC(=O)c4cccc(Cl)c4)cc3)c2)CC1`, the results for the growth inhibition in test [1] and in test [4] were 10% and 90% (active), respectively. Moreover, the inhibition in test [2] is 34%; in test [3], -3%. The outcome in test [5], in test [6], in test [7] and in test [8] was inactive.

`CC1(C)N=C(N)N=C(N)N1c1ccccc1`: the growth inhibition in test [1] was 1%; in test [4] it was 98% (active). In addition, the results for the inhibition in test [2] and in test [3] were 16% and -4%, respectively. The outcome in test [5], in test [6], in test [7] and in test [8] was inactive.

Take `CN1CCC(OC(=O)c2cc3cc(-c4ccccc4)ccc3n2S(=O)(=O)c2ccccc2)CC1`: the values for the growth inhibition in test [1] and in test [4] were 10% and 88% (active), respectively. Further, the inhibition in test [2] was 31%; in test [3] it was -5%. Also, the outcome in test [5], in test [6], in test [7] and in test [8] was inactive.

Regarding `CC(C)c1ncc(-c2ccncc2)c(C2CCC(CNC(=O)c3ccncc3)CC2)n1` (configuration not stated), the growth inhibition in test [1] is 49%; in test [4], 85% (active). Moreover, the inhibition is -6% in test [2] and 4% in test [3]. Further, the outcome in test [5], in test [6], in test [7] and in test [8] was inactive.

Regarding `CC(C)NCc1ccc(-c2cccc(-c3nc4ccccc4[nH]3)c2)cc1`, the results for the growth inhibition in test [1] and in test [4] were 34% and 101% (active), respectively. Also, the inhibition is 21% in test [2] and 0% in test [3]. The result in test [5], in test [6], in test [7] and in test [8] was inactive.

As for `Cc1cc(N[C@@H](Cc2ccccc2)C(=O)NCc2cccc(F)c2)nc(NCCc2cccnc2)n1`, the values for the growth inhibition in test [1] and in test [4] were 40% and 92% (active), respectively. Besides, the values for the inhibition in test [2] and in test [3] were 18% and -2%, respectively. Besides, the outcome in test [5], in test [6], in test [7] and in test [8] was inactive.

Take `CCCNCc1ccc(-c2ccc(CN(CCOC)C(=O)CCc3ccc(OC)cc3)cc2)nc1`: the growth inhibition is 29% in test [1] and 98% (active) in test [4]. Besides, the inhibition was 11% in test [2] and -1% in test [3]. In addition, the result in test [5], in test [6], in test [7] and in test [8] was inactive.

The values are drawn from PubChem BioAssay.
